# PGC1a acetyl inh: lowers PGC1a acetylation signal in U2OS cells | AlphaScreen anti-acetyl-lysine; with virally co-expressed GCN5 acetyltransferase | inhibition, % at 15.6 µM | 350,000 tested, 0.17% active | AID 651687;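 active = every replicate shows inhibition of at least 40%; inconclusive = mean inhibition at least 40% but some replicate below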;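 also: 0% = neutral control wells and 100% = positive control wells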
# ERp5 block: inhibitors of human ERp5; AID 651711; inhibition, % at 9.99 µM; 350,000 tested, 0.05% active; ERp5 insulin aggregation, absorbance 650 nm, 90 min; Q15084;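 active = mean replicate inhibition above about 25%, with every replicate also reaching it, limit read from the data, passing the limit was not always enough; inconclusive = only one of those two criteria met; inactive = neither criterion met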
# ERAP1 inh: inhibitors of human ERAP1 aminopeptidase; recombinant ERAP1, Leu-AMC fluorescence, 60 min; Q9NZ08; inhibition, % at 10.7 µM; 340,000 tested, 0.15% active; AID 652197;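 active = mean replicate inhibition of at least 30%, or all replicates individually reaching that 30% level; inactive = mean below 30% and not every replicate reaching it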;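 also: 0% = neutral control wells and 100% = L-leucinethiol positive control wells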
# PDI turbidity: PDI (human) enzyme inhibition. P07237. PDI insulin aggregation turbidity, A650, 90 min. inhibition, % at 10 µM. 350,000 tested, 0.052% active. AID 588391;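 active = mean inhibition across replicates of 30% or more, whatever share of single replicates reach that level; inconclusive = mean inhibition below 30% while every single replicate reaches 30%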
# Target sequence (P07237 whole entry, looked up): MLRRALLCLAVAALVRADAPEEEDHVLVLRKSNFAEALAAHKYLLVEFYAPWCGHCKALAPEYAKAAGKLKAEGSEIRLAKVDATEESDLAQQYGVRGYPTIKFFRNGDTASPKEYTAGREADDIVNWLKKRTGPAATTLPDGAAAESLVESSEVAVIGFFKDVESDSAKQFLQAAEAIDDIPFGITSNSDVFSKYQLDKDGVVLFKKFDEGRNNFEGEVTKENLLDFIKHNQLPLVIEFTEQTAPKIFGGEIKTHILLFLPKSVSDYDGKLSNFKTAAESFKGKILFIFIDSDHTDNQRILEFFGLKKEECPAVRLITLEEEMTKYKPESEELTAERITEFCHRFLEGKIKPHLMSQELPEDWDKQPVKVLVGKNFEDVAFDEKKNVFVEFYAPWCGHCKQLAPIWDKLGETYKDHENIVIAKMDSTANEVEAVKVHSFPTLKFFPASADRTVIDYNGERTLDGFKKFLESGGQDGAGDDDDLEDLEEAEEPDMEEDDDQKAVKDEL
# PglD DTNB: PglD (C. jejuni) enzyme inhibition. purified PglD enzyme, DTNB colorimetric CoA detection. inhibition, % at 12.5 µM. 360,000 tested, 0.098% active; in the data active = inhibition above about 16%, passing the limit was not always enough; inconclusive = no clear call, values can overlap the other calls
# CaV13 FRET inh: Primary screen for inhibitors of IQ motif and Ca2+-dependent inactivation inhibitor domain binding in CACNA1D, Förster resonance energy transfer in living cells, …. HEK cells, CFP/YFP FRET ICDI-IQ, plate reader, 10 min; percent FRET-ratio fall versus neutral wells. inhibition, % at 12.3 µM. 340,000 tested, 0.098% active. AID 743397;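 active = mean replicate inhibition of at least 30% and at least 1% of replicates passing that level; inconclusive = only one of the two criteria is met; inactive = neither criterion is met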;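 also: 0% = median of the neutral control wells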
# The depositor's hits bear a star; ? = inconclusive; . = no result given; + = active, no number; ! = not confirmed by another sample. The list is not random: actives were taken first. Their share in the collection is about 0.46%.
SMILES,PGC1a acetyl inh,ERp5 block,ERAP1 inh,PDI turbidity,PglD DTNB,CaV13 FRET inh
CCCNC(=O)Nc1ccc2c(c1)C(=O)N(C)C[C@H](OC)[C@H](C)CN(CC1CCCC1)[C@@H](C)CO2,43.9*,.,.,.,.,.
COc1ccc2c3c([nH]c2c1)[C@H](CO)N(Cc1ccccc1OC)CC31CN(C)C1,10.5,6.2,53.2*,.,.,.
COc1ccccc1/C=N/Nc1nc(C)cc(=O)[nH]1,4.6,3.9,2.2,-8.6,0.0,40.3*
COc1ccc(N(C(=O)c2ccco2)C(C(=O)NC2CCCCC2)c2cccs2)cc1OC (stereo not given),-8.7,.,.,-3.0,.,-6.3
CO[C@H]1CN(C)C(=O)c2cc(NS(=O)(=O)c3cccc(F)c3)ccc2OC[C@@H](C)N(Cc2cc(F)ccc2F)C[C@@H]1C,-2.0,0.4,-0.8,.,2.9,.
NNC(=O)c1cc(-c2ccc(O)cc2)nc2ccc(Br)cc12,-9.2,9.8,-7.2,40.4*,-6.3,-2.2
CC12C(=O)N(c3nccs3)C(=O)C1(C)C1CCC2O1 (stereo not given),2.9,3.4,0.2,-2.6,-1.8,-10.5
C[C@@H]1CN([C@@H](C)CO)C(=O)c2cc(Br)cnc2O[C@H]1CN(C)Cc1cccc(F)c1,-2.8,36.9*!,0.7,.,6.6,.
CO[C@@H]1CN(C)C(=O)c2cc(NC(=O)c3ccccc3)ccc2OC[C@H](C)N(C(=O)C2CC2)C[C@H]1C,12.0,-1.1,1.5,.,2.8,.
CC(C)(O)C#Cc1ccc(C(=O)NC(CCCNC(N)=O)C(=O)O)s1 (stereo not given),81.8*,0.4,0.1,-2.2,5.5,-3.0
CCCCCCCCCCCCCCCCn1cc[n+](C)c1,.,14.5,79.1*,?,.,-4.0
CC[C@H](C)[C@@H]1OC(=O)[C@@H](C)[C@@H](CC)NC(=O)[C@H](C)N(C)C(=O)C(C)(C)C(=O)C(C)NC(=O)[C@H](Cc2ccccc2)N(C)C(=O)[C@H](C(C)C)N(C)C(=O)CNC(=O)[C@H](CC(C)C)N(C)C(=O)CNC1=O (stereo not given in full),76.1*,.,.,.,6.2,.
CC1=NN(C(C#N)c2ccccc2O)C(C)(C)C1 (stereo not given),-1.2,2.6,5.8,7.8,.,.
COCC#Cc1cnc2c(c1)C(=O)N([C@@H](C)CO)C[C@H](C)[C@@H](CN(C)C(=O)NC1CCCC1)O2,-2.4,49.8*,1.2,.,-2.1,.
O=C(C1CCCCC1)N1C[C@H]2[C@@H](c3ccccc31)[C@@H](CO)N2C(=O)c1ccccc1F,-2.1,-0.6,2.4,.,1.5,.
CCCN1[C@@H]2c3ccc(-c4ccc(OC)cc4)c(=O)n3C[C@@H]2[C@@H](CO)[C@@H]1C(=O)NCC,2.5,6.2,-3.0,.,-0.9,.
OC(COCC1COc2ccccc2O1)CN1CCN(c2ccccc2)CC1 (stereo not given),4.7,.,.,5.1,-3.5,-1.3
COc1ccc(C(=O)C(CN2CCOCC2)c2ccccc2)cc1F (stereo not given),114.0*,.,.,10.0,.,.
O=C(C[C@H]1C=C[C@H](NS(=O)(=O)c2ccc(F)cc2)[C@@H](CO)O1)NCc1ccc(Cl)c(Cl)c1,-4.4,2.6,1.1,.,1.1,.
CC1CCc2cc(F)cc3c(=O)c(C(=O)O)cn1c23 (stereo not given),.,-0.4,38.5*,12.5,0.3,-6.3
C[C@H]1CN([C@@H](C)CO)C(=O)c2cccc(NC(=O)Nc3ccccc3)c2O[C@H]1CN(C)Cc1ccccc1,-9.2,1.7,0.0,.,-0.2,.
CCCc1cc(=O)oc2c(CN(CC)CC)c(O)c(Cl)cc12,-1.6,1.0,189.4*,9.0,-1.7,-4.7
CCc1csc(CCNC(=O)C2CCC(=O)N(CCc3cccc(F)c3)C2)n1 (stereo not given),.,28.3*,-1.1,7.5,1.2,-10.2
CCCC#Cc1ccc([C@@H]2[C@@H](CO)N3C(=O)CN(S(=O)(=O)c4ccccc4C)C[C@@H]23)cc1,3.6,-5.5,3.1,.,.,.
C[C@@H]1CN([C@H](C)CO)C(=O)c2cc(NS(=O)(=O)c3ccc(F)cc3)ccc2O[C@@H]1CN(C)S(=O)(=O)c1ccc(Cl)cc1,-2.5,-3.1,1.6,.,0.3,.
SMILES,PGC1a acetyl inh,ERp5 block,ERAP1 inh,PDI turbidity,PglD DTNB,CaV13 FRET inh
O=C(Oc1ccc[nH]c1=O)c1cc([N+](=O)[O-])cc([N+](=O)[O-])c1,53.2*,-0.1,3.3,8.9,5.9,-20.9
Cc1cccc(-c2nsc(SCC(=O)N3CCCC3)n2)c1,95.5*,.,.,-1.5,-8.1,-4.6
CCOc1ccc(NC(=O)CN(C)C(=O)Cn2cnc3c2c(=O)n(C)c(=O)n3C)cc1OCC,.,2.2,30.2*,-0.3,-1.4,-5.9
C[C@@H]1CN([C@H](C)CO)C(=O)c2cc(-c3cccc(C#N)c3)cnc2O[C@H]1CN(C)Cc1cncnc1,8.7,75.3*,-0.6,.,0.9,.
CCCn1c(/C=C/c2cc[n+](C)cc2)nc2ccccc21,5.7,2.6,41.2*,7.5,-5.1,-109.1
CCCCCCn1c(=O)n2n(c1=O)C[C@]1(OC(=O)NCC3CCCCC3)CN(S(=O)(=O)c3ccc(C)cc3)C[C@]1(O)C2,20.8,-3.8,0.1,-10.1,-1.8,-4.9
CCOc1ccc2nc(NCCNC(=O)CC)c(C#N)cc2c1,0.3,.,.,7.8,2.9,33.1*
CC=Cc1ccc2n(c1=O)C[C@@H]1[C@@H](CO)[C@H](C(=O)Nc3ccc(-c4ccccc4)cc3)N(C(C)=O)[C@H]21 (mixture of isomers),.,-0.2,1.0,.,0.3,.
COc1ccc(/C=C(\C#N)C(=O)NCc2cccnc2)cc1OC,0.2,10.9,63.5*,1.5,.,-1.5
c1cc[n+](CCCC[n+]2ccccc2)cc1,4.1,0.1,0.0,14.2,-5.4,-5.4
O=C(NCc1ccccn1)[C@H]1[C@H](CO)[C@H]2Cn3c(cccc3=O)[C@H]2N1CCc1ccccc1,.,2.8,0.4,.,-1.6,.
COc1ccc(-c2cc(-c3cc(C)ccc3O)[nH]n2)cc1,-23.3,3.2,-2.6,22.0,.,9.9
CC1CCCCN1C(=O)CN(C)S(=O)(=O)c1cccc2nsnc12 (stereo not given),41.6*,-0.8,3.6,-2.2,3.3,-15.1
Cc1cc(NC(=O)c2n[nH]c(=O)c3ccccc23)ccc1Br,.,7.2,-1.3,.,.,-5.0
Cc1cc(/C=C2\SC(=S)N(C)C2=O)c(C)n1-c1ccc(O)cc1,6.5,4.8,1.7,74.8*,.,-4.5
C[C@H](CO)N1C[C@H](C)[C@@H](CN(C)Cc2ccc(C(=O)Nc3ccccc3N)cc2)Oc2ccc(NC(=O)NC3CCCCC3)cc2CC1=O,-9.0,-6.8,3.4,.,2.7,.
CCCN1C(=O)c2cc(C(=O)NC3CCCCCC3)ccc2C1O (stereo not given),.,-3.9,.,1.4,-1.8,-2.3
C[N+]1(CC(O)COCC2COc3ccccc3O2)CCOCC1 (stereo not given),-16.0,-0.5,104.0*,1.6,.,-4.1
CCOC(=O)N1CCC(N2C(=O)c3cc(C(=O)NC4CCCCC4)ccc3C2O)CC1 (stereo not given),-5.1,4.0,.,-6.4,7.6,38.0*
CC(C)(C)N1NC2(CCCCC2)NC1=S,4.6,1.1,-1.6,16.7,-1.5,-4.6

# Bioassay records from PubChem.
